From the supplement of paper PMC10849652
Of roughly 7,900 targets only a part is listed; those with a hit were picked by preference. About 0.6% of all pairs of compound and target were hits. Values without a mark were called inactive.

Tests used:
Test in all cases: log2 fold change, soluble protein after heating vs DMSO (PISA); higher = thermal stabilisation; K562 cells, 10 uM, 30 min; active = over 0.2 and 3.5 SD of the protein, either way, in both replicates (recomputed)
erlotinib = compound: C#Cc1cccc(Nc2ncnc3cc(OCCOC)c(OCCOC)cc23)c1 [erlotinib]
Procedure, shortened: (§1)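 For each measurement, 10 μM compound was applied for 30 min to K562 cells at 2×10^6 cells/mL. Aliquots were heated for 3 min across 48°C-58°C, pooled, and extracted in PBS with 0.5% NP-40 at 4°C; the supernatant after 21,000xg for 90 min was soluble protein. This was quantified by TMTpro 16plex LC-MS/MS with channel sums equalised, and thermal stability was reported relative to control samples from duplicates, on a log2 fold-change scale.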

[1] = compound: C/C(=N\NC(=O)C1=CC(=CC=C1)S(=O)(=O)N2CCOCC2)/C3=C(C=CC(=C3)Cl)O
Procedure, shortened: as §1

[2] = compound: C1=CC(=C(C=C1Cl)C2=NC3=NC=CN=C3C(=N2)NC4=CC=NC=C4)F
Procedure, shortened: as §1

[3] = compound: C1=CC(=CC=C1C2=NC3=C(N2)C=C(C=C3)C(=O)N)OC4=CC=C(C=C4)Cl
Procedure, shortened: as §1

[4] = compound: C1=CC2=C(C=CC(=C2)/C=C\3/C(=O)NC(=NCC4=CC=CS4)S3)N=C1
Procedure, shortened: as §1

[5] = compound: C1=CC2=NC=CN=C2C=C1/C=C/3\C(=O)NC(=O)S3
Procedure, shortened: as §1

[6] = compound: C1=CC=C2C(=C1)C3=NNC4=CC=CC(=C43)C2=O
Procedure, shortened: as §1

[7] = compound: C1CCN(C1)C(=O)NC2=CC=CC(=C2)NC3=NC=C(C(=N3)NCCC4=CN=CN4)Br
Procedure, shortened: as §1

[8] = compound: C1CN(CCC1(CC2=CC=C(C=C2)Cl)N)C3=NC=NC4=C3C=CN4
Procedure, shortened: as §1

[9] = compound: C1=CC=C(C=C1)C2=NC(=C(N2)C3=CC=NC=C3)C4=CC(=C(C=C4)Cl)O
Procedure, shortened: as §1

UniProt Q14671, sequence (Q14671 whole entry, looked up): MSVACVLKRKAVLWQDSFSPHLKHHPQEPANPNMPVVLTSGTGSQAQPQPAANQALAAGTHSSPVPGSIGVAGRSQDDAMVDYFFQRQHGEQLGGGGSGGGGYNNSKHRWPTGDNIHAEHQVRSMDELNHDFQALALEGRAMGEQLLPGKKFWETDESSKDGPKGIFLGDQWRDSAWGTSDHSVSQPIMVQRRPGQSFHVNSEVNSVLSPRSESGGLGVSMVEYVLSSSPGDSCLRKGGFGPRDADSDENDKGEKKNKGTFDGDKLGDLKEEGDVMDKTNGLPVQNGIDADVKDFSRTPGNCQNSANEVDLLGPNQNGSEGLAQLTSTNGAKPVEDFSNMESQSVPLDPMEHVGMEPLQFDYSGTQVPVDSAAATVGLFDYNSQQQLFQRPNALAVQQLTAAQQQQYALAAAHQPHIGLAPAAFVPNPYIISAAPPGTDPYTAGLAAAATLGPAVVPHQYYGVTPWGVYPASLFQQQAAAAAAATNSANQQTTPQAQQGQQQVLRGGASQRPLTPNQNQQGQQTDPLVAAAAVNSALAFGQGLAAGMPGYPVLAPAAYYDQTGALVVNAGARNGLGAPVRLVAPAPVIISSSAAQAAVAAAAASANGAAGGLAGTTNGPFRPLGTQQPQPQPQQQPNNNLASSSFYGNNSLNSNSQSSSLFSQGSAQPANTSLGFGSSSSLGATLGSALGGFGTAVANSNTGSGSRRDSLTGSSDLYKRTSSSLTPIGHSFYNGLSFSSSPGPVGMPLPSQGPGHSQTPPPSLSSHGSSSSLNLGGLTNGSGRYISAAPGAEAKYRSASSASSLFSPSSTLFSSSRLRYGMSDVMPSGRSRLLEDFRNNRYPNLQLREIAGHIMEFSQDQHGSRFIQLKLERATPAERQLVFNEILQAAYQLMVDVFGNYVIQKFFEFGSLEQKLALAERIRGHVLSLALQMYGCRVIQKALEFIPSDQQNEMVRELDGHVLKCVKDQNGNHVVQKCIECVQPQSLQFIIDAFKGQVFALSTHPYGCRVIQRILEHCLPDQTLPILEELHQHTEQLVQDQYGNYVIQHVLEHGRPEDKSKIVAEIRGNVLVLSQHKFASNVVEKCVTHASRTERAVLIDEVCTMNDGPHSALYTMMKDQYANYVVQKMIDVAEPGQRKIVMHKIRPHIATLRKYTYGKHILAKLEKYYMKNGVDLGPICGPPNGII
UniProt Q9BTU6, sequence (Q9BTU6 whole entry, looked up): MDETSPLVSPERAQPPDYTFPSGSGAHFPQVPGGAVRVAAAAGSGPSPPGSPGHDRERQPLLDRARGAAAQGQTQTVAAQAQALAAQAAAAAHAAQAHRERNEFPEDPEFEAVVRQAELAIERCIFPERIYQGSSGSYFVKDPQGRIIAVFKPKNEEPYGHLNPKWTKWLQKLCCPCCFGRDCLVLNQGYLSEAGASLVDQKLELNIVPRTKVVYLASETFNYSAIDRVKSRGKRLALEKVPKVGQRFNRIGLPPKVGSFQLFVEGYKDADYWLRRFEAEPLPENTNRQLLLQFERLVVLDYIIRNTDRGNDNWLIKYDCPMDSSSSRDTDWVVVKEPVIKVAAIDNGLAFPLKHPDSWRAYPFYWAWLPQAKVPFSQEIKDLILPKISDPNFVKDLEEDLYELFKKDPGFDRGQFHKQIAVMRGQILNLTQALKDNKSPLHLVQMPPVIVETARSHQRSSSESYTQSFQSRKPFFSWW
UniProt P31321, sequence (P31321 whole entry, looked up): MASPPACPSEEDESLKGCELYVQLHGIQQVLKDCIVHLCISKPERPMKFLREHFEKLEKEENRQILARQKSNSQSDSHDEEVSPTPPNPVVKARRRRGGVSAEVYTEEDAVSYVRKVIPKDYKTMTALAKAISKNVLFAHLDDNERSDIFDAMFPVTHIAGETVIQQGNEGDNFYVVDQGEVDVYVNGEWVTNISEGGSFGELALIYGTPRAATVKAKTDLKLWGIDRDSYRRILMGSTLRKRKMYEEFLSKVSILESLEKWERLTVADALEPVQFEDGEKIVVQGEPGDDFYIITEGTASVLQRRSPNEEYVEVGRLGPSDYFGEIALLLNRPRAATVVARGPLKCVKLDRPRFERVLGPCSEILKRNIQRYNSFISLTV
UniProt O60237, sequence (O60237 whole entry, looked up): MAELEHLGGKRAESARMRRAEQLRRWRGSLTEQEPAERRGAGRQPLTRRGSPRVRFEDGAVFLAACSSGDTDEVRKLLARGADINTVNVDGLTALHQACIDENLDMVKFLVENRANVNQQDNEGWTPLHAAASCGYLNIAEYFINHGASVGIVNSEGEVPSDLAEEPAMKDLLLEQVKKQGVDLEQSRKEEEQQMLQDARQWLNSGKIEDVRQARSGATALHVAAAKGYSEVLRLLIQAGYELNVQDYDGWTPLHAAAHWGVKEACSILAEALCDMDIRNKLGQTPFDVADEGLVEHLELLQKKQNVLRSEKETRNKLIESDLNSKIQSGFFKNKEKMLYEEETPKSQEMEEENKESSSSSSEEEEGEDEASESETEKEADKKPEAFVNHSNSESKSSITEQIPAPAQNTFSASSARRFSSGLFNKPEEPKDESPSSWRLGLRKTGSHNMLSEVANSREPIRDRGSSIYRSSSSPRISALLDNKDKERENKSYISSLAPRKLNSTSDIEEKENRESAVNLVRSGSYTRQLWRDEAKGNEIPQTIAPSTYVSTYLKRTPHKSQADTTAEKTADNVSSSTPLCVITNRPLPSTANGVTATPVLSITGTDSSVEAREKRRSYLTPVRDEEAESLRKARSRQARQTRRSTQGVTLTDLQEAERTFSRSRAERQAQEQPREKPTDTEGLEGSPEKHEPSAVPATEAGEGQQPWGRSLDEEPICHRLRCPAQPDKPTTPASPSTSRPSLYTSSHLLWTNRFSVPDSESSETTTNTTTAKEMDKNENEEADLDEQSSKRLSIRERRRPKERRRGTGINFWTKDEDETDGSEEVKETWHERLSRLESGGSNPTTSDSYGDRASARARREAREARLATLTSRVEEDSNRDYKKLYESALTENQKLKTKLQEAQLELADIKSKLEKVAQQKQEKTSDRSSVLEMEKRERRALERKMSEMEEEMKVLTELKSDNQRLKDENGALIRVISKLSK
UniProt O43924, sequence (O43924 whole entry, looked up): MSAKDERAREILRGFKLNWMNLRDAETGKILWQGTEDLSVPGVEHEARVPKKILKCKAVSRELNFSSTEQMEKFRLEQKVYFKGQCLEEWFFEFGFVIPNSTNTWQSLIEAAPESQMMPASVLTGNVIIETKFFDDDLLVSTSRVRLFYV
UniProt Q96A00, sequence (Q96A00 whole entry, looked up): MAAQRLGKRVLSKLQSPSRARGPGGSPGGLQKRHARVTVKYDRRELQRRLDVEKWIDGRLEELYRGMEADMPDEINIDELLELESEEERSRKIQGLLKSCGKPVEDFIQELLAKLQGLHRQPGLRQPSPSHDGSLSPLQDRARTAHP
UniProt Q15173, sequence (Q15173 whole entry, looked up): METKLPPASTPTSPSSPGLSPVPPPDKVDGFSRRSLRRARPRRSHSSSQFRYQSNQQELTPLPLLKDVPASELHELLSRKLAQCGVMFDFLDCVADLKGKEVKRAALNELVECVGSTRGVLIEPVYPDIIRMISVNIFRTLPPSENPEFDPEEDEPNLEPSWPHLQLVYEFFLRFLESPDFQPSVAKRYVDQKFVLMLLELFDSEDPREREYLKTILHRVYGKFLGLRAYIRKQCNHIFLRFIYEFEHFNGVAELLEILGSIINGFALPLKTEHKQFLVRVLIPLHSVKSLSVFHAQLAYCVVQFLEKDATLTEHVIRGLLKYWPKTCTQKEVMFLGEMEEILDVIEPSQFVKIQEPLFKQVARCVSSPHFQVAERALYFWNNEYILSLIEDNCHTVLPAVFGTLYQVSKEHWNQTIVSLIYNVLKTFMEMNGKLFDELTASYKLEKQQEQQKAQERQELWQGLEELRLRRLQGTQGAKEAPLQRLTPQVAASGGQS
UniProt P51817, sequence (P51817 whole entry, looked up): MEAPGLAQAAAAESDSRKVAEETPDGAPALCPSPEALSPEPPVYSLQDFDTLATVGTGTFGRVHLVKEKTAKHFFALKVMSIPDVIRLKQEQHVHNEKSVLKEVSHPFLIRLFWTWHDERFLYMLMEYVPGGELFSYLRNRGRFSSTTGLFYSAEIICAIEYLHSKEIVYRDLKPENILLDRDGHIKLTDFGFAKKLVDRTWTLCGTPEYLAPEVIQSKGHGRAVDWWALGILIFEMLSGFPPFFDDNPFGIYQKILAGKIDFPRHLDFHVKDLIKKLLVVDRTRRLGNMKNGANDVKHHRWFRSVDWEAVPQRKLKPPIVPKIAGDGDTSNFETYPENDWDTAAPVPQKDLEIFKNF
UniProt Q6GMV3, sequence (Q6GMV3 whole entry, looked up): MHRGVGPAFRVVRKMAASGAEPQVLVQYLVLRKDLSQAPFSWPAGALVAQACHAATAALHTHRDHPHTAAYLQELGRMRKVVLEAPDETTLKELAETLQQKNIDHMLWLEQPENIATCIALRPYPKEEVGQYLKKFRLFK

Row | Target | log2 fold change (erlotinib) | log2 fold change [1] | log2 fold change [2] | log2 fold change [3] | log2 fold change [4] | log2 fold change [5] | log2 fold change [6] | log2 fold change [7] | log2 fold change [8] | log2 fold change [9]
1 | PDE6D (UniProt O43924) | -0.094 | 0.055 | -0.082 | -0.102 | 0.078 | 0.004 | 0.115 | 0.417 | 0.028 | –
2 | PPP1R14A (UniProt Q96A00) | 0.047 | 0.004 | 0.004 | 0.063 | -0.036 | -0.001 | 0.004 | 0.016 | 0.015 | 0.341 (active)
3 | PUM1 isoform 3 (UniProt Q14671) | -0.023 | 0 | 0.04 | 0.034 | 0.047 | 0.003 | 0.003 | -0.057 | 0.028 | -0.013
4 | PI4K2A (UniProt Q9BTU6) | -0.037 | -0.01 | 0.01 | 0.019 | 0.021 | 0.071 | 0.01 | -0.002 | 0.046 | -0.029
5 | PEX16 isoform 2 (UniProt Q9Y5Y5) | 0.081 | -0.044 | 0.147 | 0.013 | 0.085 | 0.06 | -0.004 | -0.031 | 0.051 | 0.008
6 | PDS5A (UniProt Q29RF7) | 0.225 | 0.132 | 0.04 | -0.227 | 0.05 | -0.176 | 0.108 | -0.25 | -0.267 | 0.14
7 | PRKCB isoform 2 (UniProt P05771) | 0.038 | 0.031 | 0.038 | 0 | 0.086 | 0.004 | 0.037 | 0 | -0.067 | 0.021
8 | POLR2M (UniProt Q6EEV4) | -0.044 | 0.096 | 0.242 | 0.223 | -0.006 | -0.001 | -0.048 | -0.041 | 0.024 | –
9 | PCBP2 (UniProt F8VRH0) | -0.011 | 0.07 | 0.016 | -0.099 | -0.26 | -0.153 | -0.04 | -0.13 | 0.113 | –
10 | PCTP (UniProt Q9UKL6) | 0.035 | -0.04 | 0.065 | 0.046 | 0.057 | 0.076 | 0.002 | 0.049 | -0.035 | 0.012
11 | PRKCA (UniProt P17252) | 0.117 | 0.041 | 0.04 | -0.009 | 0.127 | 0.016 | -0.006 | 0.008 | -0.074 | -0.019
12 | PTRHD1 (UniProt Q6GMV3) | -0.002 | 0.005 | 0.37 (active) | 0.046 | 0.134 | 0.045 | -0.032 | -0.017 | -0.012 | 0.121
13 | PITRM1 isoform 2 (UniProt Q5JRX3) | -0.004 | -0.008 | 0.012 | 0.005 | 0.118 | 0.007 | 0.03 | 0.023 | 0.153 | 0.041
14 | PRKAR1B (UniProt P31321) | -0.027 | -0.056 | -0.036 | 0.013 | 0.205 | 0.282 | 0.102 | 0.086 | -0.077 | -0.006
15 | PJA2 (UniProt O43164) | -0.006 | -0.047 | -0.049 | 0.018 | 0.003 | 0.071 | -0.112 | -0.024 | -0.009 | -0.061
16 | PPP2R5C isoform 5 (UniProt Q13362) | 0.028 | 0.021 | 0.015 | -0.014 | 0.009 | -0.036 | 0.047 | -0.018 | -0.002 | 0.004
17 | PPP1R12B isoform 6 (UniProt O60237) | 0.226 | – | – | 0.001 | – | -0.081 | – | – | – | –
18 | PIAS4 (UniProt Q8N2W9) | – | – | 0.061 | – | – | – | – | 0.129 | -0.045 | -0.214
19 | PSMA3 (UniProt G3V4X5) | – | – | – | – | – | 0.051 | – | – | – | 0.348

Row | Target | log2 fold change (erlotinib) | log2 fold change [1] | log2 fold change [2] | log2 fold change [3] | log2 fold change [4] | log2 fold change [5] | log2 fold change [6] | log2 fold change [7] | log2 fold change [8] | log2 fold change [9]
20 | PPP2R5B (UniProt Q15173) | -0.044 | 0.039 | – | -0.05 | -0.003 | 0.072 | 0.124 | – | – | –
21 | PRKD2 (UniProt M0R346) | – | – | -0.066 | – | – | -0.032 | – | – | – | –
22 | PSMC3 (UniProt E9PLG2) | – | – | -0.437 | – | – | 0.151 | – | 0.27 | -0.045 | –
23 | PTP4A3 (UniProt O75365) | – | – | – | – | – | -0.041 | – | – | – | –
24 | PPP2R5C isoform 2 (UniProt Q13362) | -0.012 | – | – | -0.02 | – | -0.011 | – | – | – | -0.039
25 | PCNX1 (UniProt Q96RV3) | – | – | 0.036 | – | – | -0.006 | – | -0.019 | -0.041 | –
26 | PCBP2 (UniProt F8VZX2) | -0.014 | – | – | -0.077 | – | -0.019 | – | – | – | -0.008
27 | PRKX (UniProt P51817) | 0.169 | – | – | 0.035 | – | 0 | – | – | – | –
28 | PDE4DIP (UniProt E9PS60) | 0.086 | – | – | -0.175 | – | – | – | – | – | –
29 | POLB (UniProt P06746) | -0.236 | – | -0.186 | 0.094 | – | – | – | -0.118 | 0.002 | 0
30 | PSMD8 (UniProt K7ERW6) | – | – | – | – | – | – | – | 0.052 | -0.148 | –
31 | PHRF1 (UniProt Q9P1Y6) | -0.161 | – | – | 0.082 | – | – | – | – | – | 0.073
32 | PMS2CL (UniProt Q68D20) | – | – | 0.094 | – | – | – | – | – | – | -0.023
33 | PAN2 (UniProt Q504Q3) | – | – | – | – | – | 0.044 | – | – | – | –
34 | PHC3 isoform 7 (UniProt Q8NDX5) | 0.08 | – | 0.24 | -0.002 | – | 0.174 | – | – | – | –
35 | PCID2 (UniProt Q5JVF3) | 0.086 | – | -0.088 | -0.021 | – | 0.028 | – | -0.086 | -0.161 | -0.005
36 | PUM1 (UniProt Q14671) | 0.308 | 0.035 | – | 0.15 | -0.034 | – | 0.051 | -0.045 | -0.024 | –
37 | PTEN isoform 2 (UniProt P60484) | 0.264 | – | – | 0.061 | – | – | – | – | – | 0.178
